{
  "source": "the supplement of paper PMC8728848",
  "binders": {"B1": {"name": "SP16665A-bot-344-23-344 (Bacteroides ovatus) (protein)", "chain": "SDNEFPDFDYQTVYFANQYGLRTIELGESEFVDNTLDNQHKMVIKAAWGGGYTNRNNVVINFKVDESLCDNLYFKDTDQPLVPMPASYYTLASDRIAIPKGQIMAGVEVQLTDDFFADEKSISENYVIPLLMTNVQGADSILQGKPVVENPVLTNAGDWSILPQNFVLYAVKYVNPWHGEYLRRGIDHATVAGTSKDIIRHEQFVENDEVVNISTKSMKDNLLTLKTKDESGKDISYTVRLSFAEDGSCTVHSGSQNVVVSGSGKFVSKGEKNSLGGKDRNAIYLDYTVNLTDNNIQLATKDTLVLRTRNVYGGKSLEVVRK"}},
  "test_in_all_cases": "glycan array binding signal (z-score within array); higher = stronger binding",
  "conditions_in_all_cases": "glycan notation: IUPAC condensed, linker removed",
  "key": {"[1]": {"target": "Fuc(a1-2)Gal(b1-3)GalNAc(a1-3)[Fuc(a1-2)]Gal(b1-4)GlcNAc", "how_it_was_run": "(§1)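 Glycan array data were curated from 3228 arrays in the Consortium for Functional Glycomics database and kept only where the protein sequence was available. Glycan names were converted to IUPAC-condensed notation, and columns mapping to the same glycan were averaged. The binding signal is a within-array Z-score, averaged across arrays of the same protein sequence at different concentrations or buffers and across linkers. Negative Z-scores can be read as non-binding.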"}, "[2]": {"target": "Fuc(a1-2)Gal(b1-3)GlcNAc(b1-2)Man(a1-3)[Fuc(a1-2)Gal(b1-3)GlcNAc(b1-2)Man(a1-6)]Man(b1-4)GlcNAc(b1-4)[Fuc(a1-6)]GlcNAc", "how_it_was_run": "as §1"}, "[3]": {"target": "Fuc(a1-2)Gal(b1-3)GlcNAc(b1-3)Gal(b1-4)Glc", "how_it_was_run": "as §1"}, "[4]": {"target": "Fuc(a1-2)Gal(b1-3)GlcNAc(b1-3)[Gal(b1-4)GlcNAc(b1-6)]Gal(b1-4)Glc", "how_it_was_run": "as §1"}, "[5]": {"target": "Fuc(a1-2)Gal3S(b1-4)GlcNAc", "how_it_was_run": "as §1"}, "[6]": {"target": "Fuc(a1-2)[Gal(a1-3)]Gal(b1-3)GlcNAc(b1-2)Man(a1-3)[Fuc(a1-2)[Gal(a1-3)]Gal(b1-3)GlcNAc(b1-2)Man(a1-6)]Man(b1-4)GlcNAc(b1-4)[Fuc(a1-6)]GlcNAc", "how_it_was_run": "as §1"}, "[7]": {"target": "Fuc(a1-2)[Gal(a1-3)]Gal(b1-4)GlcNAc(b1-3)[Fuc(a1-2)[Gal(a1-3)]Gal(b1-4)GlcNAc(b1-6)]GalNAc", "how_it_was_run": "as §1"}, "[8]": {"target": "Fuc(a1-2)[Gal(a1-3)]Gal(b1-4)[Fuc(a1-3)]GlcNAc(b1-3)GalNAc", "how_it_was_run": "as §1"}, "[9]": {"target": "Fuc(a1-2)[GalNAc(a1-3)]Gal", "how_it_was_run": "as §1"}, "[10]": {"target": "Fuc(a1-2)[GalNAc(b1-3)]Gal", "how_it_was_run": "as §1"}, "[11]": {"target": "Fuc(a1-3)[Gal(b1-4)]GlcNAc(b1-2)Man", "how_it_was_run": "as §1"}, "[12]": {"target": "Fuc(a1-3)[Gal(b1-4)]GlcNAc(b1-3)Gal(b1-4)[Fuc(a1-3)]GlcNAc", "how_it_was_run": "as §1"}, "[13]": {"target": "Fuc(a1-3)[Gal(b1-4)]GlcNAc(b1-3)Gal(b1-4)[Fuc(a1-3)]GlcNAc(b1-3)Gal(b1-4)[Fuc(a1-3)]GlcNAc", "how_it_was_run": "as §1"}, "[14]": {"target": "Fuc(a1-3)[Gal(b1-4)]GlcNAc(b1-3)GalNAc", "how_it_was_run": "as §1"}, "Fuc(a1-4)GlcNAc": {"target": "Fuc(a1-4)GlcNAc", "how_it_was_run": "as §1"}, "Gal(a1-3)Gal(b1-3)GlcNAc": {"target": "Gal(a1-3)Gal(b1-3)GlcNAc", "how_it_was_run": "as §1"}, "[15]": {"target": "Gal(a1-3)Gal(b1-4)GlcNAc(b1-2)Man(a1-3)[Gal(a1-3)Gal(b1-4)GlcNAc(b1-2)Man(a1-6)]Man(b1-4)GlcNAc(b1-4)GlcNAc", "how_it_was_run": "as §1"}, "[16]": {"target": "Gal(a1-3)[Gal(a1-4)]Gal(b1-4)GlcNAc", "how_it_was_run": "as §1"}, "[17]": {"target": "Gal(b1-3)GalNAc(b1-4)[Neu5Ac(a2-3)]Gal(b1-4)Glc", "how_it_was_run": "as §1"}, "Gal(b1-3)GlcNAc(b1-2)Man": {"target": "Gal(b1-3)GlcNAc(b1-2)Man", "how_it_was_run": "as §1"}, "[18]": {"target": "Gal(b1-3)GlcNAc(b1-2)Man(a1-3)[GlcNAc(b1-4)][Gal(b1-3)GlcNAc(b1-2)Man(a1-6)]Man(b1-4)GlcNAc(b1-4)GlcNAc", "how_it_was_run": "as §1"}, "[19]": {"target": "Gal(b1-3)GlcNAc(b1-3)Gal(b1-3)GlcNAc", "how_it_was_run": "as §1"}, "Gal(b1-4)Glc": {"target": "Gal(b1-4)Glc", "how_it_was_run": "as §1"}, "Gal(b1-4)GlcNAc(b1-2)Man": {"target": "Gal(b1-4)GlcNAc(b1-2)Man", "how_it_was_run": "as §1"}, "[20]": {"target": "Gal(b1-4)GlcNAc(b1-2)[Gal(b1-4)GlcNAc(b1-4)]Man(a1-3)[Gal(b1-4)GlcNAc(b1-2)Man(a1-6)]Man(b1-4)GlcNAc(b1-4)GlcNAc", "how_it_was_run": "as §1"}, "[21]": {"target": "Gal(b1-4)GlcNAc(b1-3)Gal(b1-4)GlcNAc", "how_it_was_run": "as §1"}, "[22]": {"target": "Gal(b1-4)GlcNAc(b1-3)Gal(b1-4)GlcNAc(b1-3)Gal(b1-4)GlcNAc(b1-2)Man(a1-3)[Gal(b1-4)GlcNAc(b1-3)Gal(b1-4)GlcNAc(b1-3)Gal(b1-4)GlcNAc(b1-2)Man(a1-6)]Man(b1-4)GlcNAc(b1-4)[Fuc(a1-6)]GlcNAc", "how_it_was_run": "as §1"}, "[23]": {"target": "Gal(b1-4)GlcNAc(b1-3)Gal(b1-4)GlcNAc(b1-3)[Gal(b1-4)GlcNAc(b1-3)Gal(b1-4)GlcNAc(b1-6)]GalNAc", "how_it_was_run": "as §1"}, "[24]": {"target": "Gal3S(b1-4)[Fuc(a1-3)]GlcNAc", "how_it_was_run": "as §1"}, "GalNAc(a1-3)GalNAc": {"target": "GalNAc(a1-3)GalNAc", "how_it_was_run": "as §1"}},
  "note": "This is one part of a sample in which the strongest signals are shown more often than they occur.",
  "data": [
    {"binder": "B1", "values": [
      {"measurement": "glycan array binding signal (z-score)", "setting": "[1]", "result": -0.235},
      {"measurement": "glycan array binding signal (z-score)", "setting": "[2]", "result": 0.285},
      {"measurement": "glycan array binding signal (z-score)", "setting": "[3]", "result": -0.208},
      {"measurement": "glycan array binding signal (z-score)", "setting": "[4]", "result": -0.461},
      {"measurement": "glycan array binding signal (z-score)", "setting": "[5]", "result": 0.29},
      {"measurement": "glycan array binding signal (z-score)", "setting": "[6]", "result": -0.333},
      {"measurement": "glycan array binding signal (z-score)", "setting": "[7]", "result": 8.34},
      {"measurement": "glycan array binding signal (z-score)", "setting": "[8]", "result": -0.571},
      {"measurement": "glycan array binding signal (z-score)", "setting": "[9]", "result": -0.372},
      {"measurement": "glycan array binding signal (z-score)", "setting": "[10]", "result": -0.266},
      {"measurement": "glycan array binding signal (z-score)", "setting": "[11]", "result": 0.187},
      {"measurement": "glycan array binding signal (z-score)", "setting": "[12]", "result": -0.237},
      {"measurement": "glycan array binding signal (z-score)", "setting": "[13]", "result": 0},
      {"measurement": "glycan array binding signal (z-score)", "setting": "[14]", "result": -0.329},
      {"measurement": "glycan array binding signal (z-score)", "setting": "Fuc(a1-4)GlcNAc", "result": 19.1},
      {"measurement": "glycan array binding signal (z-score)", "setting": "Gal(a1-3)Gal(b1-3)GlcNAc", "result": 0.959},
      {"measurement": "glycan array binding signal (z-score)", "setting": "[15]", "result": 0.709},
      {"measurement": "glycan array binding signal (z-score)", "setting": "[16]", "result": 1.28},
      {"measurement": "glycan array binding signal (z-score)", "setting": "[17]", "result": -0.5},
      {"measurement": "glycan array binding signal (z-score)", "setting": "Gal(b1-3)GlcNAc(b1-2)Man", "result": 2.76},
      {"measurement": "glycan array binding signal (z-score)", "setting": "[18]", "result": -0.153},
      {"measurement": "glycan array binding signal (z-score)", "setting": "[19]", "result": 0.024},
      {"measurement": "glycan array binding signal (z-score)", "setting": "Gal(b1-4)Glc", "result": -0.451},
      {"measurement": "glycan array binding signal (z-score)", "setting": "Gal(b1-4)GlcNAc(b1-2)Man", "result": 1.02},
      {"measurement": "glycan array binding signal (z-score)", "setting": "[20]", "result": -0.051},
      {"measurement": "glycan array binding signal (z-score)", "setting": "[21]", "result": -0.125},
      {"measurement": "glycan array binding signal (z-score)", "setting": "[22]", "result": 2.77},
      {"measurement": "glycan array binding signal (z-score)", "setting": "[23]", "result": 0.116},
      {"measurement": "glycan array binding signal (z-score)", "setting": "[24]", "result": -0.285},
      {"measurement": "glycan array binding signal (z-score)", "setting": "GalNAc(a1-3)GalNAc", "result": 1.35}
    ]}
  ]
}
